Compounds without any hit were thinned out: in the full panel of roughly 83,000, 20% have a hit.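 Percent growth is the endpoint: 0 to 100 indicates growth inhibition (40 means 60% inhibition), 0 means no net growth, and negative values indicate cell death.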 The source made the active and inactive calls. How the source made its calls: active means growth percent below 10; inactive means the rest.
How the values were obtained:
Assay in all cases: NCI-60 one-dose screen, 48 h (100 = growth as untreated, 0 = no growth, -100 = all killed)
[1] = system: NCI-H23 lung; details: 10 µM unless noted
[2] = system: NCI-H322M lung; details: 10 µM unless noted
[3] = system: HOP-62 NSCLC; details: 10 µM unless noted
[4] = system: NCI-H460 lung; details: 10 µM unless noted
[5] = system: NCI-H522 lung; details: 10 µM
[6] = system: A549/ATCC NSCLC; details: 10 µM unless noted
[7] = system: 786-0 renal; details: 10 µM unless noted
[8] = system: COLO 205 colon; details: 10 µM unless noted

Measured: growth

CCN1C(=O)C2(Nc3ccccc3S2)c2cc(C)ccc21 (centres undefined)
inactive: [1] 111% | [2] 96.2% | [3] 89.7% | [4] 109% | [5] 86.8% | [6] 95.7% | [7] 113% | [8] 97%

CC1(C)CC(=O)C2=C(C1)Nc1cc3c(cc1C2c1ccc(F)cc1)OCO3 (centres undefined)
inactive: [1] 96% | [2] 94.8% | [3] 95.6% | [4] 103% | [5] 80.9% | [6] 94.5% | [7] 109% | [8] 117%

CN([N-]C(=O)CC(=O)[N-]N(C)C(=S)c1ccccc1)C(=S)c1ccccc1.[Cu+2]
active: [1] -73.8% | [2] -95.8% | [3] -98.6% | [4] -35.4% | [5] -93.4% | [6] -54.9% | [7] -72% | [8] -83.4%

CC1SC(c2ccc(Cl)cc2)N(CCc2cccs2)C1=O (centres undefined)
inactive: [2] 21.7% | [3] 15.2%
active: [1] -0.245% | [4] -24.4% | [5] -48.9% | [6] 1.08% | [7] -49.4% | [8] -60.5%

Cc1oc2c(c1C(=O)N1CC[C@@H](N)C1)C(=O)c1c(c(O)c3ccccc3c1O)C2=O
active: [4] 2.29%
inactive: [1] 45.3% | [2] 33.5% | [3] 31.9% | [5] 21% | [6] 12.4% | [7] 41% | [8] 13.1%

O=C(NCc1cccnc1)c1ccc([N+](=O)[O-])o1
active: [1] -89.1% | [2] -6.13% | [3] -4.75% | [4] -64.3% | [5] -66.5% | [6] -10.5% | [7] 4.89% | [8] -77%

CCCN(CCC)c1ccc(/C=C/c2ccc3cc(OCC)ccc3n2)cc1
inactive: [1] 83.8% | [2] 105% | [3] 125% | [4] 95.1% | [5] 76.8% | [6] 87.4% | [7] 91.1% | [8] 112%

O=C(NCc1ccco1)C1CCN(S(=O)(=O)c2ccc(Cl)cc2)CC1
inactive: [1] 77.9% | [2] 108% | [3] 92.6% | [4] 63.1% | [5] 68.7% | [6] 74.9% | [7] 82.9% | [8] 101%

Cc1nc2nc(C(F)(F)F)[nH]c2nc1C
inactive: [1] 107% | [2] 110% | [3] 93.2% | [4] 111% | [5] 90.1% | [6] 99.7% | [7] 93.5% | [8] 108%

Brc1ccccc1Nc1ccc2nnc(-c3ccncc3)n2n1
inactive: [1] 92.3% | [2] 95.6% | [3] 95.1% | [4] 104% | [6] 101% | [7] 101% | [8] 103%
active: [5] -71.2%

COC(=O)[C@H]1CCCN1C(=O)[C@H]1CCCN1C(=O)[C@@H](Cc1c[nH]c2ccccc12)NC(=S)Nc1cc(C(F)(F)F)cc(C(F)(F)F)c1
inactive: [1] 69.2% | [2] 32.8% | [3] 78.6% | [4] 18.6% | [5] 85.7% | [6] 31% | [7] 62.5% | [8] 38.4%

O=C(Nc1nc2ccccc2[nH]1)C(=O)Nc1nc2ccccc2[nH]1
inactive: [1] 89.6% | [2] 91.8% | [3] 98.6% | [4] 98.5% | [5] 101% | [6] 97.5% | [7] 108% | [8] 103%

CC1SC(c2cccc(Oc3ccccc3)c2)N(CCc2cccs2)C1=O (centres undefined)
active: [1] -14.2% | [2] 4.21% | [3] 6.21% | [4] -64.2% | [5] -50.8% | [6] -9.36% | [7] -29.6% | [8] -60.1%

O=C1NC(=S)S/C1=C\c1cccc([N+](=O)[O-])c1
inactive: [1] 89.6% | [2] 132% | [3] 114% | [4] 104% | [5] 107% | [6] 103% | [7] 91.5% | [8] 110%

COc1ccc(C2OCC(C)(C)CO2)cc1OC
inactive: [1] 98.3% | [2] 151% | [3] 117% | [4] 108% | [5] 117% | [6] 100% | [7] 110% | [8] 113%

NC(=O)c1nc2c([nH]c1=O)CCCC2
inactive: [1] 104% | [2] 120% | [3] 94.7% | [4] 115% | [5] 91.6% | [6] 103% | [7] 106% | [8] 101%

O=C1c2[nH]cc(CN[C@@H]3CCCN3)c2C(=O)c2c1c(O)c1ccccc1c2O
active: [1] -53.7% | [2] -95% | [3] -100% | [4] -92.6% | [5] -85.1% | [6] -93.1% | [7] -83.1% | [8] -79.8%

O=C1c2ccccc2C(=O)c2c(Nc3ccc(CCO)cc3)ccc(O)c21
inactive: [1] 93.3% | [2] 68.5% | [3] 107% | [4] 56% | [5] 71.5% | [6] 67.5% | [7] 104% | [8] 49.1%

COc1cc(-c2ccc3cc(OC)c(OC)c(OC)c3c2)cc(OC)c1OC
inactive: [1] 65.4% | [2] 78.7% | [3] 61.3% | [4] 60.3% | [5] 34% | [6] 50.8% | [7] 84% | [8] 54.7%

COC(=O)C1C2CC3c4[nH]c5cc(OC)ccc5c4CCN3CC2CC(OC2CCCCO2)C1OC (centres undefined)
inactive: [1] 98.9% | [2] 102% | [3] 108% | [4] 107% | [5] 93.6% | [6] 95.7% | [7] 101% | [8] 109%

COc1ccc(C2SC(C)C(=O)N2CCc2cccs2)cc1OC (centres undefined)
inactive: [1] 76.4% | [2] 91.7% | [3] 94.5% | [4] 90.3% | [5] 66.2% | [6] 80.6% | [7] 92% | [8] 93.9%

COc1ccc(-c2csc3c2-n2cccc2C3=O)cc1O
inactive: [1] 11.7% | [2] 17.5% | [3] 31.3% | [6] 11.9% | [8] 72.3%
active: [4] 1.57% | [5] -22.5% | [7] 1.66%

O=S(=O)(Nc1ncccn1)c1ccc(Nc2ccc3nnc(-c4ccncc4)n3n2)cc1
inactive: [1] 99.6% | [2] 112% | [3] 104% | [4] 96.4% | [5] 113% | [6] 104% | [7] 103% | [8] 107%

Fc1ccccc1Nc1ccc2nnc(-c3ccncc3)n2n1
inactive: [1] 93.1% | [2] 104% | [3] 106% | [4] 103% | [6] 103% | [7] 101% | [8] 106%
active: [5] -74.5%

CN(C)C(=S)SCN1C(=O)c2ccc([N+](=O)[O-])cc2S1(=O)=O
inactive: [1] 99.7% | [2] 99% | [3] 105% | [4] 103% | [5] 103% | [6] 97.7% | [7] 103% | [8] 75.9%

Cc1c(NCC(=O)Nc2nc3ccccc3[nH]2)c(=O)n(-c2ccccc2)n1C
inactive: [1] 94.9% | [2] 105% | [3] 107% | [4] 99.6% | [5] 100% | [6] 97% | [7] 104% | [8] 110%

CN1CCC(OC2c3ccccc3CCc3ccccc32)CC1
inactive: [1] 94.6% | [2] 92.8% | [3] 93.8% | [4] 106% | [5] 96.7% | [6] 96.2% | [7] 103% | [8] 99.1%

O=S(=O)(/N=C1C=C/C(=N\S(=O)(=O)c2ccccc2)c2ccccc2\1)c1ccccc1
inactive: [1] 83.1% | [2] 107% | [3] 90.2% | [4] 112% | [5] 85.9% | [6] 101% | [7] 115% | [8] 111%

COc1cc(C2CC(=O)Nc3c2ccc2ccccc32)cc(Br)c1OC (centres undefined)
active: [4] 3.08% | [5] -42.7% | [8] -57.5%
inactive: [1] 28.5% | [2] 33.1% | [3] 24.9% | [6] 18.6% | [7] 30.6%

CCOC(=O)c1sc(NC(=O)CN2CCC(Cc3ccccc3)CC2)nc1C
inactive: [1] 96.2% | [2] 90.4% | [3] 102% | [4] 101% | [5] 92.9% | [6] 104% | [7] 96.9% | [8] 97.1%

Clc1ccc(Nc2nc(Nc3ccccc3)nc(Nc3ccc(-c4cc(-c5ccc(Cl)cc5)on4)cc3)n2)cc1
active: [4] 7.19%
inactive: [1] 72.2% | [2] 77.6% | [3] 75.6% | [5] 26.2% | [6] 38.9% | [7] 53.9% | [8] 69.8%

Cc1nc(-c2ccccc2)cc2c(O)c(C(=O)N/N=C/Cc3ccccc3)[nH]c(=O)c12
inactive: [1] 100% | [2] 107% | [3] 104% | [4] 102% | [5] 91.1% | [6] 105% | [7] 103% | [8] 111%

O=C(O)c1ccccc1Oc1cc(-c2ccco2)nc(OCCBr)n1
inactive: [1] 105% | [2] 100% | [3] 101% | [4] 110% | [5] 103% | [6] 94.2% | [7] 100% | [8] 109%

Reference: PubChem BioAssay (NCI)
